Measured values as given in the supplement of paper PMC6555819.

Columns and labels:
Assay in all cases: PBM binding z-score (relative to random genomic background probes); higher = stronger binding; sequences stand for … in GC…GCGATTGACAGCGTAGAATGAAGG
[1] = system: RARb homodimer (NR concentration 270 nM)
Procedure, shortened: (§1)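 Random background probes are the reference for binding z-scores. These scores derive from regression-normalized fluorescence on custom Agilent 4×180K protein-binding microarrays incubated 1 h with ligand-free nuclear receptor dimers. Binding was detected with antibodies against each partner (one per run).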

[2] = system: RARg:RXRa (NR concentration 270 nM, RXRa partner concentration 90 nM)
Procedure, shortened: as §1

[3] = system: RARg homodimer (NR concentration 270 nM)
Procedure, shortened: as §1

[4] = system: RXRa DBDmut IVT, anti-RXR (DBD mutation: RXRa K156A/R161A, NR concentration 90 nM)
Procedure, shortened: as §1

[5] = system: RXRa homodimer (NR concentration 180 nM)
Procedure, shortened: as §1

[6] = system: THRa:RXRa (NR concentration 90 nM, RXRa partner concentration 90 nM)
Procedure, shortened: as §1

[7] = system: THRa homodimer (NR concentration 90 nM)
Procedure, shortened: as §1

[8] = system: VDR:RXRa (NR concentration 270 nM, RXRa partner concentration 90 nM)
Procedure, shortened: as §1

[9] = system: VDR homodimer (NR concentration 270 nM)
Procedure, shortened: as §1

| Sequence | PBM binding z-score [1] | PBM binding z-score [2] | PBM binding z-score [3] | PBM binding z-score [4] | PBM binding z-score [5] | PBM binding z-score [6] | PBM binding z-score [7] | PBM binding z-score [8] | PBM binding z-score [9] |
| --- | --- | --- | --- | --- | --- | --- | --- | --- | --- |
| CGAACTAGGTCACGAAAGGTCAAAGTCGAATGAC | 6.05 | 7.91 | 8.67 | 2.37 | 8.55 | 5.01 | 2.52 | 6.89 | 3.39 |
| CCTGCTAGGTCATTGTCAGCTAATCTACAGTATG | 2.45 | 3.06 | 3.95 | 2.93 | 1.9 | 2.61 | 0.862 | 1.66 | 1.14 |
| ATCTCTAGATAAAAGTTCAGTGAATCCCGAGGAT | 2.21 | 1.29 | 1.8 | 0.614 | 0.778 | 0.538 | -0.209 | 0.828 | 1.35 |
| ATCTCTAGTTAAAAGTTCAGTGAATCCCGAGGAT | 2.34 | 1.3 | 1.76 | 0.966 | 0.844 | 0.672 | 0.242 | 1.29 | 2.12 |
| AATAAAGGGTCACTAGGCCAGAGTAGGTACGAAT | 4.18 | 5.83 | 6.43 | 2.48 | 5.89 | 2.82 | 0.263 | 4.04 | 2.36 |
| ATATGTAGGTTAGCTGGGGTCATTCAAACTAGGC | 4.02 | 4.22 | 3.15 | 2.15 | 5.57 | 5.16 | 3.52 | 6.37 | 5.71 |
| CCGACTGGGGCATACGGTTACCATAAGCCAGCCC | 0.117 | 0.0936 | 0.374 | -0.766 | 0.369 | -0.473 | -0.389 | -0.577 | -0.653 |
| CCTTACGTGTCACTGACAGGTTATAGCATTTGGA | 1.37 | 1.71 | 1.21 | 0.934 | 0.941 | 0.816 | 0.847 | 0.871 | 0.842 |
| CGTCCAAGGCCAAGGTCAGTGAAAGAGACTCGAA | 3.42 | 2.86 | 3.7 | 1.31 | 1.83 | 2.87 | 1.51 | 1.15 | 0.947 |
| TCTCGGAGGACAAGAAAGGTCAGAGCTCGACATC | 4.61 | 4.01 | 4.75 | 0.958 | 3.39 | 3.24 | 0.472 | 2.67 | 0.546 |
| TCTTTTAGATCAGCAGGTTAAGAAAGCTGGCCAA | 0.0082 | 0.209 | 0.197 | 1.02 | 0.581 | 0.357 | -0.515 | 0.691 | 0.00166 |
| TCTTGTAGATCAATGGTTAAGAAAGCCGAAGCCT | -0.529 | -0.0652 | -0.444 | 0.768 | 0.123 | -0.193 | -0.412 | 0.403 | -0.25 |
| TCTTGTAGATCAAAGGTTAACAAAGCCGAAGCCT | 1.66 | 1.93 | 1.09 | 0.706 | 3.2 | 1.32 | -0.41 | 2.09 | -0.185 |
| AGGACGAGGGCACGCTGAGTTGATAGCAGAGTAG | 1.36 | 1.76 | 2.67 | 2.23 | 1.51 | 1.88 | 0.162 | 2.09 | 1.51 |
| TAGCCTAGGTCATGGGCCAATATACCACGCGAAC | 2.95 | 4.22 | 4.2 | 0.955 | 3.55 | 3.1 | 1.43 | 2.06 | 0.541 |
| CCTAGTTGGTCAGGAGGTCACGCACCGGATATGA | 4.9 | 5.68 | 4.98 | 0.815 | 5.93 | 3.94 | 2.78 | 4.58 | 2.71 |
| ACAGACAGGTGATGAAGGTAACTCAGGCTATCAT | 0.446 | 0.303 | 0.521 | -0.295 | 0.205 | 0.774 | 0.267 | 0.0426 | -0.205 |
| CCGACTGGCGCAAGGTTACCATAACGCACAGCCA | 0.818 | 0.543 | 0.602 | 0.0804 | 0.892 | 1.23 | 0.443 | 0.151 | -0.0582 |

| Sequence | PBM binding z-score [1] | PBM binding z-score [2] | PBM binding z-score [3] | PBM binding z-score [4] | PBM binding z-score [5] | PBM binding z-score [6] | PBM binding z-score [7] | PBM binding z-score [8] | PBM binding z-score [9] |
| --- | --- | --- | --- | --- | --- | --- | --- | --- | --- |
| TATAGTTGGTCACGGAGGTCACACACGACGGGTA | 4.58 | 4.81 | 4.72 | -0.131 | 5.16 | 3.9 | 2.69 | 5.81 | 2.85 |
| CCGACTGGGGCAGAAAGGCTACCATACCATCCGG | 0.243 | -0.0591 | -0.0697 | -0.996 | -0.122 | -0.836 | -0.539 | -0.639 | -0.212 |
| ATATGTAGGTTATCGGGTCGTTCAGTTTGCGCAT | 1.68 | 1.39 | 1.28 | 1.06 | 1.57 | 1.93 | 1.55 | 3.89 | 2.55 |
| TCATATAGGTCAACAGGTGAAAGTCCGTAAGTTA | 4.07 | 6.14 | 6.02 | 2.48 | 5.39 | 2.94 | 0.969 | 4.41 | 1.41 |
| CCTATTAGTTGACTATAAGGGCAACCGAAGCTCG | 1.42 | 1.15 | 0.934 | 0.543 | 0.351 | 1.79 | 0.969 | 0.181 | 0.425 |
| GCGACTGGGGCAAAGCAGGATACCATAAGGTTGG | 0.194 | 0.19 | 0.556 | -0.369 | 0.0149 | 2.27 | -0.419 | -0.613 | -0.417 |
| ATCTTTAGGTAAAGATAGTTCAGTGAATGCAAAT | 0.997 | 0.713 | 0.798 | 0.388 | 0.298 | 1.23 | 0.203 | 0.897 | 0.742 |
| CCGACTGGGGCAAAGGTTACCATCCTCAGTACGA | 2.19 | 3.56 | 1.56 | -0.109 | 4.04 | 1.77 | -0.0864 | 1.37 | -0.138 |
| CGAACGAGGGCATGAGTTGATAGGAAATGCCGAT | 0.511 | 1.1 | 1.71 | 2.4 | 0.923 | 1.07 | -0.419 | 1.13 | 1.41 |
| CAAACTATGTCAAGGTCAAAGTCGGTTTGTGCCA | 4.39 | 4.59 | 4.75 | 2.54 | 4.98 | 4.03 | 3.78 | 4.83 | 4.25 |
| ACAGACAGGTGAGTGAAGGTAGCTCAGCTGGACG | -0.151 | -0.00932 | 0.0793 | -0.355 | 0.135 | 0.263 | -0.539 | -0.56 | -0.688 |
| TCGAGTAGGTTACCAATGGGGCATTAAGCTTTCT | 0.561 | 0.966 | 0.213 | 0.338 | 0.336 | -0.0215 | -0.627 | 0.0667 | -0.636 |
| CGTCCAAGGTGAAAGGTCAGTGAAGAGATGACGG | 4.53 | 6.03 | 5.76 | 0.481 | 7.85 | 3.97 | 1.23 | 3.69 | 1.08 |
| ATATCTAGGTTAAGGGTCATTCAGGTTGGTTCGC | 3.97 | 4.82 | 3.86 | 2.66 | 5.68 | 3.82 | 2.49 | 5.89 | 4.63 |
| GGAACGAGGGCATTCGTGTTGATAGCATGGCGAT | 0.43 | 0.848 | 1.23 | 3.26 | 0.575 | 0.978 | -0.391 | 1.6 | 1.87 |
| AGAACGAGGGCAGTGAGTTGATAGCACGGGTGGC | 0.73 | 0.413 | 0.886 | 1.24 | 0.269 | 0.176 | -0.413 | 3.91 | 2.23 |
| TTTCGGAGGACACGAAGGTCAGAGCTTTCCAGAG | 3.81 | 3.45 | 4.21 | 0.363 | 2.22 | 3.06 | 1.45 | 2.47 | 1.86 |
| TCTCGGAGGACACGAAGGTCACAGCTTTCCAGAG | 4.54 | 4.52 | 4.93 | 1.47 | 3.74 | 3.86 | 1.77 |  | 2.9 |
